Screens (PubChem)
ALDH1A1 block – blocks purified human ALDH1A1 activity; Purified ALDH1A1, NADH fluorescence, propionaldehyde substrate; Potency, µM (titrated, usually from 75.3 µM), for inactives: top-dose activity, negative = inhibition, actives largely listed as inhibitors; 220,000 compounds, 7.3% hits;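 note: potency is the fitted concentration of half-maximal effect; plate controls were no enzyme wells and a reference inhibitor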
Target sequence (P00352 whole entry, looked up): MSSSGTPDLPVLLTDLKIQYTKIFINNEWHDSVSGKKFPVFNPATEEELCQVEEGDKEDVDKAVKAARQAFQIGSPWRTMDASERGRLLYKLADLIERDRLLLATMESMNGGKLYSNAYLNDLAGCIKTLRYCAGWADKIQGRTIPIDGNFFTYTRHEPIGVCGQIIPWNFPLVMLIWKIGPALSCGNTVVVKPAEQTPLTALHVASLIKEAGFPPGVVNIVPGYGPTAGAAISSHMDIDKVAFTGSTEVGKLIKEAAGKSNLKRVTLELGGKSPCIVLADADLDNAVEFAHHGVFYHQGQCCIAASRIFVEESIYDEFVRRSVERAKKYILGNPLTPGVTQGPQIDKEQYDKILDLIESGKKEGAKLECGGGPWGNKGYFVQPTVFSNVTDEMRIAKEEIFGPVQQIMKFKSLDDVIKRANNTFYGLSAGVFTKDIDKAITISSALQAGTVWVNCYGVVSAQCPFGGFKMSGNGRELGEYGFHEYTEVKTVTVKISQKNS
PNC inhibitor – inhibitors of perinucleolar compartment assembly | PC3M PTB-GFP, PNC prevalence imaging, 16 h; hits give low values | activity change (PNC), negative = inhibition, % at 10 µM | 140,000 compounds, 3.1% hits | AID 2417;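 active = readout at or below -70, meaning at least 70% loss of cells showing the perinucleolar compartment, a nuclear body marking cancer cells; inconclusive = readout between -30 and a set limit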;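 note: plate controls were DMSO wells for no effect and camptothecin positive control wells for full effect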
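Compounds are pinned in duplicate onto adhered PC3M cells stably expressing GFP-tagged PTB and incubated 16 h at 37 C. Cells are then fixed, nuclei stained with Hoechst, and PNC-positive cells counted.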
IMPase cell inh – IMPase inhibition in cells; P97697; CHO-M1 cells, IP1 accumulation, HTRF TR-FRET ratio; inhibition (IP1 accumulation), % at 46.1 µM; 120,000 tested, under 10 active; active = well fitted curve in the direction sought with a large enough effect in the signal ratio, not every such curve was filed as active; inconclusive = small, poorly fitted or top-dose-only effect, or a change in a side signal; inactive = no such curve, though single readings can be large or run the other way; the % refers to the signal ratio;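 note: cells stimulated with carbachol in lithium chloride buffer; plate controls were DMSO basal wells for no effect and reference inhibitor wells for full effect; higher means more IMPase inhibition seen as more IP1 and lower FRET ratio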
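Elevated IP1 in lysates lowers TR-FRET signal (665/620 ratio and 620 channel reported). Cells were CHO-M1, given carbachol (50 uM as added) plus 50mM LiCl, pH 7.4, 30 min, 37C; compounds titrated up to 46 uM; AC50 by Hill equation.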
IMPase Li inh – membrane-permeable IMPase blocker, potentiated with lithium; CHO-M1 cells, IP1 TR-FRET (IP-One), carbachol + lithium; Potency, µM (titrated, usually from 59.4 µM), for inactives: top-dose activity, negative = IMPase inhibition, hits mostly inhibitors; 210,000 compounds, 0.35% hits; active = well fitted inhibition curve with a large enough effect; inconclusive = small, poorly fitted or top-dose-only effect; inactive = no such curve, though single readings can be large or run the other way;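 note: IP1 builds up when IMPase is blocked and the TR-FRET signal falls; potency is the fitted concentration of half-maximal effect; plate controls were basal vehicle for no effect and high inhibitor control for full effect; nearly all actives have a fitted effect of over 50% in size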
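Concentration–response in CHO-M1 cells, lithium-potentiated; 30 min at 37C. IP1 detected by competitive TR-FRET after 10 min lysis at RT. Hill-fitted AC50.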
HPGD inh – inhibitors of human 15-hydroxyprostaglandin dehydrogenase (HPGD); purified HPGD, NADH fluorescence kinetic, PGE2 substrate; AID 894; 150,000 compounds, 4.3% hits; Potency, µM, without a hit: top-dose activity change, negative = inhibition, hits mostly inhibitors; P15428; note: potency is the fitted concentration of half-maximal effect
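NADH formation kinetics: reaction with 30 uM PGE2 and 1 mM NAD+ (final), 20 nM enzyme, Tris-HCl pH 8 with Tween 20, after 15 min compound preincubation at room temperature. Fluorescence change, last versus first of five reads.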
Numbers without * were called inactive; [ ] = dose if it differs, or a comment. An excerpt weighted towards active compounds, which were near 11% of everything screened. Unless noted, calls come from the whole dose curve; as a rule, active = well fitted inhibition curve with a large enough effect (not every such curve was filed as active); inconclusive = small, poorly fitted or top-dose-only effect, or another doubt; inactive = no such curve, though single readings can be large or run the other way. Unless noted, % is set by controls: 0 for no effect and ±100 for the full control effect.

`C/C(Cn1cnc([N+](=O)[O-])n1)=N/NC(=O)COc1ccccc1Cl` gave ALDH1A1 block 14µM*, PNC inhibitor -4, IMPase Li inh -1% and HPGD inh -6%.
`CCOC(=O)c1sc(Nc2ccccc2)nc1C` gave ALDH1A1 block -11%, PNC inhibitor 36, IMPase cell inh 3, IMPase Li inh 34%[38.3 µM] and HPGD inh inconclusive.
`Cc1ccc(NC(=O)COC(=O)Cn2cnc3c2c(=O)n(C)c(=O)n3C)cc1Cl` gave ALDH1A1 block 8% and IMPase Li inh 0%.
For O=C(O)c1cc(-c2ccc(/C=N/N3C(=O)C4C5C=CC(C6CC56)C4C3=O)o2)ccc1Cl (configuration not stated) the results were ALDH1A1 block 13µM* and IMPase Li inh 6%.
Screening COc1ccc(OCC(=O)N2CCN(C(=O)c3ccco3)CC2)cc1 returned ALDH1A1 block 10µM*, PNC inhibitor -29, IMPase cell inh 5, IMPase Li inh -23%[38.3 µM] and HPGD inh -9%.
For CCOc1ccccc1C(=O)N1CCC(n2nnc3cc(C)ccc32)CC1 the results were ALDH1A1 block -1%, PNC inhibitor 21 and IMPase cell inh 5.
CCCCCCCOc1ccc(OC(=O)c2ccncc2)cc1 was read as ALDH1A1 block -1%, PNC inhibitor 11, IMPase cell inh -11, IMPase Li inh 4%[38.3 µM] and HPGD inh -17%.
Screening C=CCOc1ccccc1/C=N/O returned ALDH1A1 block 5%, PNC inhibitor 9, IMPase cell inh 3, IMPase Li inh -11%[38.3 µM] and HPGD inh 16µM*.
Cc1cc(-c2csc(NC(=O)c3ccc(=O)n(C)n3)n2)c(C)n1CC1CCCO1 (configuration not stated) was read as ALDH1A1 block 20µM*, PNC inhibitor inconclusive, IMPase cell inh -13, IMPase Li inh -4%[38.3 µM] and HPGD inh -10%.
Screening CCOC(=O)C[C@@H](C(=O)OCC)[C@@H]1CCCCC1=O returned ALDH1A1 block 0%[13.5 µM].
CCC(=O)Nc1ccc(Nc2ccccc2)cc1 was read as ALDH1A1 block 9%, PNC inhibitor inconclusive, IMPase cell inh 4, IMPase Li inh 11% and HPGD inh -22%.
For CCOc1ccccc1N1CCN(C2=C(NS(=O)(=O)c3cccs3)C(=O)c3ccccc3C2=O)CC1 the results were ALDH1A1 block 10µM*, PNC inhibitor 11, IMPase cell inh 23, IMPase Li inh 53%[38.3 µM] and HPGD inh -17%.
CCN(CC)CCn1c(-c2ccccc2)nc2c(NCCO)nc(C)nc21 was read as ALDH1A1 block inconclusive, IMPase Li inh -4% and HPGD inh inconclusive.
`COC(=O)C(CC(=O)c1ccc(Cl)cc1)c1ccc(C)cc1` (configuration not stated) gave ALDH1A1 block -4%, PNC inhibitor -100*, IMPase cell inh 0, IMPase Li inh 11% and HPGD inh -10%.
Screening Cc1ccc(N2C(=O)[C@@H]3[C@H](C2=O)[C@H]2C=CC=NN2[C@@H]3C(=O)Nc2ccc(Cl)cc2)cc1 returned ALDH1A1 block 7.9µM*, PNC inhibitor -16, IMPase cell inh 4, IMPase Li inh -13%[38.3 µM] and HPGD inh 35µM*.
C#CCn1c(=NC(=O)c2sc3ccccc3c2Cl)sc2cc(S(N)(=O)=O)ccc21 was read as ALDH1A1 block inconclusive, PNC inhibitor 13, IMPase Li inh -23% and HPGD inh inconclusive.
`O=C(NC(=S)N(Cc1ccccc1)Cc1ccccc1)c1ccccc1F` gave ALDH1A1 block -15%, PNC inhibitor 3, IMPase cell inh -13, IMPase Li inh -2%[38.3 µM] and HPGD inh -1%.
Screening CCCOc1ccc(-c2nc(=S)[nH][nH]2)cc1 returned ALDH1A1 block inconclusive, PNC inhibitor -6, IMPase cell inh 8, IMPase Li inh -14%[38.3 µM] and HPGD inh 13µM*.
`COc1ccc(C(CC(=O)O)NC(=O)c2cccs2)cc1` (configuration not stated) gave ALDH1A1 block -1%, PNC inhibitor -85*, IMPase cell inh -7, IMPase Li inh 16%[38.3 µM] and HPGD inh -3%.
Screening CC(=O)N1CCCc2ccccc21 returned ALDH1A1 block 4%, PNC inhibitor -2, IMPase cell inh -1, IMPase Li inh -1%[38.3 µM] and HPGD inh 0%.
Cc1ccsc1C(=O)OCC(=O)N1CCN(C(=O)c2ccco2)CC1 was read as ALDH1A1 block -14% and IMPase Li inh 6%.
`O=C(Nc1ccc(-c2csc(-c3ccccc3)n2)cc1)c1ccccc1Cl` gave ALDH1A1 block inconclusive, PNC inhibitor 46, IMPase cell inh 12, IMPase Li inh -13%[38.3 µM] and HPGD inh inconclusive.
Cc1ccc(NC(=O)CCC(=O)NNC(=S)Nc2ccccc2)c(C)c1 was read as ALDH1A1 block 8.9µM* and IMPase Li inh 1%.
`CC1(C)CC(=O)c2sc(NS(=O)(=O)c3ccc(Br)cc3)nc2C1` gave ALDH1A1 block inconclusive and IMPase Li inh -11%.
COc1ccc(CNc2oc(COc3ccc(Cl)cc3)nc2C#N)cc1 was read as ALDH1A1 block -5%, PNC inhibitor -11, IMPase cell inh 9, IMPase Li inh 34%[38.3 µM] and HPGD inh -23%.
For CCNC(=S)NNC(=O)c1ccccc1Cl the results were ALDH1A1 block 16%, PNC inhibitor -81*, IMPase Li inh -5% and HPGD inh -5%.
Screening Cc1sc2nc(-c3ccccc3)[nH]c(=O)c2c1-c1ccccc1 returned ALDH1A1 block inconclusive, PNC inhibitor 71, IMPase Li inh -20% and HPGD inh inconclusive.
Screening Cc1cccc(OCCCCCn2ccnc2)c1 returned ALDH1A1 block 1%, PNC inhibitor inconclusive, IMPase cell inh -6, IMPase Li inh 1%[38.3 µM] and HPGD inh 0%.
`Cc1ccc(CNC(=O)c2cccc(Nc3nc4ccccc4n4nnnc34)c2)cc1` gave IMPase cell inh 9.
`O=C1c2ccccc2C(=O)c2c1ccc1c(=O)n(-c3ccccc3)[nH]c21` gave ALDH1A1 block 2%, PNC inhibitor inconclusive, IMPase Li inh 21% and HPGD inh -5%.
Cc1nn2c([nH]c(=O)c3ccccc32)c1C=O was read as ALDH1A1 block -1%, PNC inhibitor 36, IMPase cell inh -6, IMPase Li inh 10%[38.3 µM] and HPGD inh 16µM*.
`Cc1ccc(-c2nn(-c3ccccc3)cc2C(=O)N2CCOCC2)cc1C` gave ALDH1A1 block 10µM* and IMPase Li inh 1%.
